The target of assay [1] is Guanine nucleotide-binding protein G(i) subunit alpha-1 (Homo sapiens) (UniProt P63096). The assay can be described thus: qHTS Assay for Inhibitors of RGS12 GoLoco Motif Activity (Green Fluorophore) (AID 879). Further: potency means the concentration at half of the fitted maximal effect. In a few lines: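 Fluorescence polarization assay: 50 nM Gαi1 with 10 nM FITC-labeled RGS12 GoLoco peptide in 10 mM Tris pH 7.5, 150 mM NaCl, 0.1 mM GDP, 0.05% NP40, 10 min at room temperature with compound.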

Assay [2] addresses Cytochrome P450 2C9 (Homo sapiens) (UniProt P11712). Put plainly: qHTS Assay for Inhibitors and Substrates of Cytochrome P450 2C9 (AID 883). Further: nearly all actives have a fitted effect of over 60% in size. Further: potency means the concentration at half of the fitted maximal effect. The method in brief:
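Turnover of Luciferin-H (100uM, KM) by 10nM human CYP2C9 was measured over 60 min at 37C with NADPH regeneration; inhibitors and some substrates reduce luminescence. Data normalized to sulphaphenazole 57uM.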
(In general: In qHTS, concentration-response curves come from the screen itself.)

Assay [3] deals with Cytochrome P450 3A4 (Homo sapiens) (UniProt P08684). The assay can be described thus: qHTS Assay for Inhibitors and Substrates of Cytochrome P450 3A4 (AID 884). Further: nearly all actives have a fitted effect of over 50% in size. Further: potency means the concentration at half of the fitted maximal effect. The method in brief: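 20 nM human CYP3A4 with 25 uM Luciferin-PPXE (at KM) in 200 mM KPO4, preincubated 10 min with compound; NADPH regeneration started a 60 min RT reaction. Luciferin detected by luminescence, normalized to 57 uM ketoconazole as full inhibition.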

The target is the same in assay [4]. The assay can be described thus: qHTS Assay for Activators of Cytochrome P450 3A4 (AID 885). Further: nearly all actives have a fitted effect of over 65% in size. Further: potency means the concentration at half of the fitted maximal effect. In a few lines: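 Steps: enzyme/substrate mix dispensed; compound added, 10 min RT; NADPH regeneration solution added, 60 min RT; luciferin detection buffer stops reaction; 20 min later luminescence measured.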
A short description of assay [5]: qHTS Assay for Identification of Small Molecule Antagonists for NFkB Signaling Pathway (AID 895; active means well fitted inhibition curve with a large enough effect in the signal ratio, with a control signal flat, not every such curve was filed as active; the % refers to the signal ratio; further: potency means the concentration at half of the fitted maximal effect). In a few lines: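 Beta-lactamase reporter read-out (460 and 530 nm emission ratio, 405 nm excitation, 2 hrs substrate loading RT) after 5 hr stimulation with 10 pM TNF alpha in compound-treated NFkB-bla ME-180 cells in low-serum medium.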
Assay [6] can be described thus: qHTS Assay for Identification of Small Molecule Agonists for Thrombopoietin (TPO) Signaling Pathway (AID 917). The method in brief: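 We measured Glycoprotein IIb promoter–luciferase output in IL-3-starved Ba/F3 murine cells expressing the human TPO receptor after 24 hrs at 37 C with compounds and 26 pM TPO.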
For assay [7], the target named is Muscarinic acetylcholine receptor M1 (Rattus norvegicus) (UniProt P08482). The assay can be described thus: qHTS Assay for Antagonists of Acetylcholine Muscarinic M1 Receptor: Measurement of IP-One Response (AID 944). Further: nearly all actives have a fitted effect of over 75% in size. In a few lines: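 CHO cells stably expressing rat M1, pretreated 10 min with compound, then stimulated 30 min with carbachol at EC80 (200 nM) in LiCl-containing buffer pH 7.4; IP1 accumulation read by HTRF competition (665/620 nm).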

Assay [8] addresses Cytochrome P450 2D6 (Homo sapiens) (UniProt P10635). The assay can be described thus: qHTS Assay for Inhibitors and Substrates of Cytochrome P450 2D6 (AID 891). Further: nearly all actives have a fitted effect of over 60% in size. Further: potency means the concentration at half of the fitted maximal effect. The method in brief:
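Human CYP2D6 (5 nM) with 30 uM Luciferin-ME EGE (at Km) in 100 mM KPO4, compound preincubated 10 min, then NADPH regeneration system for 60 min at room temperature. Luciferin read by luminescence; normalized to 1.43 uM quinidine.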

Assay [9] concerns the target Cytochrome P450 2C19 (Homo sapiens) (UniProt P33261). The assay can be described thus: qHTS Assay for Inhibitors and Substrates of Cytochrome P450 2C19 (AID 899). Further: nearly all actives have a fitted effect of over 60% in size. Further: potency means the concentration at half of the fitted maximal effect. The method in brief:
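Reactions contain 5nM enzyme, 10uM Luciferin-H EGE (KM) and 50mM KPO4; compound preincubates 10 min at 37C, NADPH regeneration starts turnover for 60 min. Luminescence after detection reagent gives activity.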

A short description of assay [10]: Confirmation and Secondary Assay for Modulators of Hemoglobin Beta Chain Splicing at IVS2 654 locus (AID 910).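 Further: HeLa cells stably carrying EGFP split by mutant beta-globin IVS2-654 intron; per-well total GFP intensity by laser scanning cytometry after 2-day treatment.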 The method in brief: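 Readout: per-well total peak green fluorescence (488 nm ex, 500–520 nm em) from objects 5–250 µm, reflecting correct splicing of an EGFP-654 reporter. Compounds were applied for 2 days at 37 °C to overnight-plated HeLa EGFP-654 cells; controls were DMSO and 500 nM IVS2-654 PNA.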

The nature of assay [11]: Confirmation and Secondary Assay for Modulators of Hemoglobin Beta Chain Splicing at IVS2 705 locus (AID 930).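 Further: HeLa cells stably expressing the EGFP-705 splicing reporter; GFP fluorescence per well restored by corrected splicing of the IVS2-705 intron in EGFP; series mostly up to about 46 µM.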 The method in brief: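 Fluorescence gain (488 nm laser, 500-520 nm PMT) reflects restored correct splicing of a mutant IVS2-705 intron inside EGFP in stably transfected HeLa cells after 2-day compound treatment.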
The target of assay [12] is Muscarinic acetylcholine receptor M1 (Rattus norvegicus) (UniProt P08482). The assay can be described thus: qHTS Assay for Antagonists of Acetylcholine Muscarinic M1 Receptor: Kinetic Measurement of Intracellular Calcium Response (AID 943). Further: nearly all actives have a fitted effect of over 75% in size. Further: potency means the concentration at half of the fitted maximal effect. In a few lines:
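CHO cells expressing rat M1 receptor, Fluo-4 loaded, preincubated 10 min with compound, then stimulated with EC80 carbachol (100 nM final). Kinetic calcium fluorescence over 4 min; response taken as peak over basal signal.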

Data on 24 molecules can be found in PubChem BioAssay (NCATS).

Values joined by “and” are separate entries in the source; they are usually repeats but may differ in a detail not shown here. Identical values can stand only once. Inconclusive results are not listed. Active and inactive are the calls of the source. Unless noted, the call rests on the fitted dose curve; in most records, active means well fitted curve in the direction sought with a large enough effect; inconclusive means small, poorly fitted or top-dose-only effect, or another doubt; inactive means no such curve, though single readings can be large; an effect the other way counts as inactive or inconclusive.

Chain of Muscarinic acetylcholine receptor M1 (Rattus norvegicus) (P08482 whole entry, looked up): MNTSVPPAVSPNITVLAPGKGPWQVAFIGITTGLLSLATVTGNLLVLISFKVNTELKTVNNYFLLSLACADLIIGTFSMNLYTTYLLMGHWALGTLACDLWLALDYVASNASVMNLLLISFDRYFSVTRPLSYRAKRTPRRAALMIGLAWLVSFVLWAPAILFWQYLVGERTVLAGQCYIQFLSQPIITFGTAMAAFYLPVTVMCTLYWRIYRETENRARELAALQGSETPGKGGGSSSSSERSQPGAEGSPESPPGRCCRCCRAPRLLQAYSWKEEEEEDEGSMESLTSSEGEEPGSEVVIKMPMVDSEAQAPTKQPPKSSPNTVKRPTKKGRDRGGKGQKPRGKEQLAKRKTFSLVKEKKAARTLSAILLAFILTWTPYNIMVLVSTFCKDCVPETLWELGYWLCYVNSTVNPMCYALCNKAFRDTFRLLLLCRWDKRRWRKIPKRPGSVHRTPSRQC
Chain of Guanine nucleotide-binding protein G(i) subunit alpha-1 (Homo sapiens) (P63096 whole entry, looked up): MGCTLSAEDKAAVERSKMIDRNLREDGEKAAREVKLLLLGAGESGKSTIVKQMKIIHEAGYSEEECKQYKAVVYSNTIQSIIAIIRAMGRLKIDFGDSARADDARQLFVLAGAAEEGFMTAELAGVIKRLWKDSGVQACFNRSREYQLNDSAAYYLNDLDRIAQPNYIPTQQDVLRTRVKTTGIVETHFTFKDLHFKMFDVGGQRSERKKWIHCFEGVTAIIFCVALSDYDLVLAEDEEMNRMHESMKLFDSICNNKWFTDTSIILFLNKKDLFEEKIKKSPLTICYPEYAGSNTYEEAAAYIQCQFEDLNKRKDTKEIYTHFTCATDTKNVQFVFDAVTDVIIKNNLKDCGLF
Chain of Cytochrome P450 2C9 (Homo sapiens) (P11712 whole entry, looked up): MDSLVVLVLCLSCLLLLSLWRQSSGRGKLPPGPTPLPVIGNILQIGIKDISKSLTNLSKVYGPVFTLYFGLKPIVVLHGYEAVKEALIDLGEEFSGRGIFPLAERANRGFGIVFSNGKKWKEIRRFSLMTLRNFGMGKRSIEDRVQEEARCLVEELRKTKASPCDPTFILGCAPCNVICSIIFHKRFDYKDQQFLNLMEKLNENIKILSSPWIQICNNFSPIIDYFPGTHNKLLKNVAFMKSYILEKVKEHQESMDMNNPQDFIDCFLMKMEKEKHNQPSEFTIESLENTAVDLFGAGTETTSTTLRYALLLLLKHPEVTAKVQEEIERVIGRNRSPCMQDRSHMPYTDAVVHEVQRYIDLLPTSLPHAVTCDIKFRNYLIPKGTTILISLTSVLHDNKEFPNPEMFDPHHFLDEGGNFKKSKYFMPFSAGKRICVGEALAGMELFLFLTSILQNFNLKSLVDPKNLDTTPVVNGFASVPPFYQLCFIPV
Chain of Cytochrome P450 2D6 (Homo sapiens) (P10635 whole entry, looked up): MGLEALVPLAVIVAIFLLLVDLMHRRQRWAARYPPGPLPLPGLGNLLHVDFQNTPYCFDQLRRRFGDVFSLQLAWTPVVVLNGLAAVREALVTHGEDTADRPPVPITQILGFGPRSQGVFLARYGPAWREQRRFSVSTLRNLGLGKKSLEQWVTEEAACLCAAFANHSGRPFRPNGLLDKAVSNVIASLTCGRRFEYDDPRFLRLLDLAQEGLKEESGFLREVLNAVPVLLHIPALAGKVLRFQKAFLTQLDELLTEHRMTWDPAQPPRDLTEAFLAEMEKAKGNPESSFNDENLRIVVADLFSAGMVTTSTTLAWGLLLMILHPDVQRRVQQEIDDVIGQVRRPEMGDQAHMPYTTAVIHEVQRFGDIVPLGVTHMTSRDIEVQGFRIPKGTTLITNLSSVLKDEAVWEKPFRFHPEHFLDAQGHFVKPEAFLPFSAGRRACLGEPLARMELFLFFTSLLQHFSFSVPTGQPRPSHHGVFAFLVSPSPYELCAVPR
Chain of Cytochrome P450 2C19 (Homo sapiens) (P33261 whole entry, looked up): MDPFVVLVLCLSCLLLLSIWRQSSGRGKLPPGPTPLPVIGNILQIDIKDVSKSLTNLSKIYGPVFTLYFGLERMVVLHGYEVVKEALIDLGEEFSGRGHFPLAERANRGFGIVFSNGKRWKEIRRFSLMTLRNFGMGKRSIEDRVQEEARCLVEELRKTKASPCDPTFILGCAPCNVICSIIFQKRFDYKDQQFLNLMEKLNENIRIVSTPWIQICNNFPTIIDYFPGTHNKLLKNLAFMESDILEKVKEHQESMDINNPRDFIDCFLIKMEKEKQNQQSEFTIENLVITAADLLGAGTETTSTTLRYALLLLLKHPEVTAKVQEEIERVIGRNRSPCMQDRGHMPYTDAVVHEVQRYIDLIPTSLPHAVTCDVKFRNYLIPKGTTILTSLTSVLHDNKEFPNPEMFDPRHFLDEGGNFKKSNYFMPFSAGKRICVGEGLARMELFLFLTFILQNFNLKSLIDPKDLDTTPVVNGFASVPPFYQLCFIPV
Chain of Cytochrome P450 3A4 (Homo sapiens) (P08684 whole entry, looked up): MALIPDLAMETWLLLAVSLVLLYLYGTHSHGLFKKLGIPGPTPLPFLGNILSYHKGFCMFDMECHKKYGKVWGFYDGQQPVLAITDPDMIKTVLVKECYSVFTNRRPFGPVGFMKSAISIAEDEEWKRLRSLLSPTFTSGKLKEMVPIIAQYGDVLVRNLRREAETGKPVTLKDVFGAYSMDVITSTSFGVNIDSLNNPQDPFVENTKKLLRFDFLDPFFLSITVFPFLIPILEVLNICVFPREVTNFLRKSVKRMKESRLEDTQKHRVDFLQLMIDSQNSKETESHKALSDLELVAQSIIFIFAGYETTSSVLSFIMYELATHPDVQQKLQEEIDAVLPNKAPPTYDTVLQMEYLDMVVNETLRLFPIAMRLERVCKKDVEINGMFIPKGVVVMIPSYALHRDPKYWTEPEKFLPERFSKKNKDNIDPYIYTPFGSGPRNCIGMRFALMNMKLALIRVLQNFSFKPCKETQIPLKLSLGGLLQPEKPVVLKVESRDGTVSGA

With `CCN(CC)CCOC(=O)c1cc(Cl)c(N)cc1OC`, the Potency result in assay [1], in assay [2], in assay [3], in [4], in assay [5] and in [6] was “inactive” throughout. The Potency result in assay [7] is “inactive”.

Take `NC/C=C\C(=O)O`: the Potency entry in assay [1], in assay [2], in assay [3], in assay [8], in assay [5] and in assay [9] was “inactive” throughout. In addition, the Potency result in [10], in [6], in assay [12] and in assay [7] was “inactive” each time. Moreover, in assay [11], the call was inactive.

Take `O=[N+]([O-])c1cccc2cn[nH]c12`: the Potency result in assay [1], in [2], in [8], in assay [5], in assay [9] and in assay [10] was “inactive” in each case. Besides, the Potency entry in assay [6] and in [7] was “inactive” each time. Further, the molecule was called inactive in assay [11].

As for `CC[C@H](NC(=O)c1c(C)c(-c2ccccc2)nc2ccccc12)c1ccccc1`, the Potency result in [1], in assay [8], in [6] and in [7] was “inactive” in each case. In addition, the figures for the Potency in [2], in assay [5] and in assay [9] were 12.6 µM (active), 12.6 µM (active) and 25.1 µM (active), respectively.

On to `O=C(O)c1cccnc1C(=O)O`, for which the Potency entry in [1], in assay [2], in assay [3], in [8], in [5] and in assay [9] was “inactive” in each case. The Potency result in assay [10], in assay [6], in assay [12] and in assay [7] was “inactive” throughout. The outcome in [11] was inactive.

Turning to `CC(=O)NNC(=O)N1Cc2ccccc2Oc2ccc(Cl)cc21`, the Potency result in [1], in assay [2], in [4] and in assay [9] was “inactive” each time. The Potency in [8] was 6.31 µM (active).

With `COc1cc(/C=C(\C#N)C(=O)c2ccc(O)c(O)c2)cc(I)c1O`, the Potency entry in assay [1], in [4], in [6] and in [12] was “inactive” each time. The Potency in [2] is 0.501 µM (active).

On to `CCCn1c(=O)c2[nH]c(C3CCCC3)nc2n(CCC)c1=O`, for which the Potency entry in [1], in [2], in assay [3], in [8], in [5] and in assay [9] was “inactive” in each case. The Potency result in assay [10], in [6] and in assay [7] was “inactive” in each case. Also, in assay [11], the molecule was called inactive.

For `CN[C@H](CC(=O)O)C(=O)O`, the Potency result in assay [1], in [2], in [3], in assay [8], in assay [5] and in assay [9] was “inactive” each time. For the same molecule, the Potency result in assay [6] and in [7] was “inactive” each time.

For the molecule `CCCc1c(-c2ccc(O)cc2)nn(-c2ccc(O)cc2)c1-c1ccc(O)cc1`, the Potency entry in assay [1], in assay [4] and in assay [12] was “inactive” each time. Moreover, the Potency in [2] is 3.16 µM (active); in assay [3], 2.51 µM (active); in [8], 39.8 µM (active); in assay [9], 10 µM (active).

Take `CCn1c(=O)[nH]c2cc(Cl)c(Cl)cc21`: the Potency entry in [1], in assay [2], in assay [4], in assay [8], in [9] and in assay [6] was “inactive” throughout. In addition, the Potency entry in [12] and in [7] was “inactive” each time.

In the case of `C[C@H](NC(=O)/C(C#N)=C/c1ccc(O)c(O)c1)c1ccccc1`, the Potency entry in [1], in assay [2], in [4], in [8], in assay [9] and in assay [12] was “inactive” in each case. For the same molecule, in assay [7], the Potency result was “inactive”. The Potency in assay [3] was 3.16 µM (active).

Regarding `CC(C)(C)c1cc(/C=C(\C#N)C(N)=S)cc(C(C)(C)C)c1O`, the Potency entry in assay [1] and in assay [4] was “inactive” throughout. Also, in [3], the Potency was 3.98 µM (active).

As for `O=C(OCCN1CCOCC1)C1(c2ccccc2)CCCCC1`, the Potency entry in assay [1], in [4] and in [6] was “inactive” throughout. For the same molecule, the Potency in [3] was 3.16 µM (active) and 1.58 µM (active); in [12], 2 µM (active).

`Nc1ccc(-c2ccc3ccccc3n2)cc1`: the Potency result in assay [1], in [4], in assay [5] and in assay [7] was “inactive” each time. In addition, in assay [3], the Potency is 3.98 µM (active).

Take `OC1(c2ccc(Cl)cc2)CCN(Cc2c[nH]c3ccccc23)CC1`: the Potency entry in [1], in [2] and in assay [9] was “inactive” throughout.

On to `Nc1ncnc2c1c(-c1ccc(Oc3ccccc3)cc1)cn2C1CCCC1`, for which the Potency result in [1], in [3] and in assay [7] was “inactive” throughout. Further, the Potency in assay [4] was 3.16 µM (active).

Regarding `O=C(O)C1=CC(=C(c2ccc(O)c(C(=O)O)c2)c2ccc(O)c(C(=O)O)c2)C=CC1=O`, in assay [1], the Potency is 15.8 µM (active). For the same molecule, the Potency entry in assay [3], in assay [5], in assay [10], in assay [12] and in [7] was “inactive” each time. For the same molecule, in assay [11], the result was inactive.

`N[C@@H](Cc1ccc(O)c(I)c1)C(=O)O`: the Potency entry in assay [1], in assay [3], in assay [6], in assay [12] and in assay [7] was “inactive” each time.

Consider `O=C(O)C1=CCCNC1`, for which the Potency result in [1], in assay [3], in assay [5], in assay [10], in assay [6] and in [12] was “inactive” in each case. In addition, the Potency entry in [7] was “inactive”. Further, the outcome in assay [11] was inactive.

In the case of `CC(C)Cn1c(=O)n(C)c(=O)c2[nH]cnc21`, the Potency result in [1], in assay [4], in assay [10], in assay [6], in assay [12] and in [7] was “inactive” throughout. In addition, in [3], the Potency is 3.98 µM (active) and 15.8 µM (active) and 12.6 µM (active). In addition, the molecule was classed as inactive in assay [11].

As for `Cn1c(=O)[nH]c2ncn(C)c2c1=O`, the Potency result in assay [1], in assay [3], in [5], in assay [10], in [6] and in [12] was “inactive” each time. In addition, the Potency entry in [7] was “inactive”. Besides, the call in assay [11] was inactive.

For the molecule `CC[N+](CC)(CC)CC(=O)Nc1c(C)cccc1C`, the Potency result in assay [1], in assay [2], in assay [5] and in [6] was “inactive” throughout.

As to `CN(C)S(=O)(=O)c1ccc2c(c1)/C(=C/c1cc3c([nH]1)CCCC3)C(=O)N2`, the Potency entry in assay [1], in assay [4], in assay [6] and in assay [12] was “inactive” each time. Moreover, the Potency was 5.01 µM (active) in assay [3] and 1.58 µM (active) in assay [5].
